Reference: PubChem BioAssay (Tox21)
Unmarked numbers belong to inactive results. Results filed as inconclusive are left out. Where a call stands in place of a potency, no number is given. The source made the active and inactive calls. Unless noted, the call rests on the fitted dose curve; in most records, active means well fitted curve in the direction sought with a large enough effect in the repeat runs; inconclusive means weak or mixed curves; inactive means no such curve, though single readings can be large; an effect the other way counts as inactive or inconclusive.

What was measured:
[1] = Human pregnane X receptor (PXR) small molecule agonists, qHTS cell viability counter screen (AID 1346977); further: nearly all actives have a fitted effect of over 50% in size; further: potency means the concentration at half of the fitted maximal effect
Summary of the method: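 In each well, the PXR reporter HepG2 line was checked for viability: CellTiter-Fluor reagent added 23hr post-dosing, fluorescence read after 1hr incubation at 37C.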

[2] = Caspase-3/7 induction in HepG2 cells by small molecules, qHTS assay (AID 1346978); further: nearly all actives have a fitted effect of over 15% in size; further: potency means the concentration at half of the fitted maximal effect
Summary of the method: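 Caspase-3/7 induction was measured by Caspase-Glo 3/7 luminescence (30 min, room temperature) after a 17 hr compound exposure of wild-type HepG2 cells seeded at 2,000 per well and pre-incubated 5 hr.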

[3] = Caspase-3/7 induction in CHO-K1 cells by small molecules, qHTS cell viability counter screen (AID 1346979); further: nearly all actives have a fitted effect of over 35% in size; further: potency means the concentration at half of the fitted maximal effect
Summary of the method: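 Following a 5hr settling period, CHO-K1 cells at 1,500 per well received DMSO-dissolved compounds. Cell viability was quantified 16hr later by CellTiter-Fluor fluorescence, measured after 1hr with reagent at 37C.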

[4] = Caspase-3/7 induction in CHO-K1 cells by small molecules, qHTS assay (AID 1346980); further: nearly all actives have a fitted effect of over 15% in size; further: potency means the concentration at half of the fitted maximal effect
Summary of the method: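 Luminescent Caspase-Glo 3/7 read (30min, room temperature) quantified apoptosis induction. Cells were wild-type CHO-K1, treated with compound for 17hr at 37 C and 5% CO2.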

[5] = Caspase-3/7 induction in HepG2 cells by small molecules, qHTS cell viability counter screen (AID 1346981); further: nearly all actives have a fitted effect of over 30% in size; further: potency means the concentration at half of the fitted maximal effect
Summary of the method: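 Fluorescence read-out of live-cell protease activity (CellTiter-Fluor) after 1 hr with reagent. This was measured in the same wells as the caspase-3/7 luminescence, on HepG2 cells exposed to DMSO-dissolved compounds for 16 hr at 37 C.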

[6] = target: Nuclear receptor subfamily 1 group I member 2 (Homo sapiens) (UniProt O75469); test: Human pregnane X receptor (PXR) small molecule agonists, qHTS assay (AID 1346982); further: nearly all actives have a fitted effect of over 35% in size; further: potency means the concentration at half of the fitted maximal effect
Summary of the method: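 HepG2 PXR-Luc reporter line, 5% charcoal-stripped FBS; 5 hr pre-incubation, compound (DMSO) 24 hr at 37 C/5% CO2; ONE-Glo 30 min RT; luminescence read-out.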

[7] = target: Acetylcholinesterase (Homo sapiens) (UniProt P22303); test: Acetylcholinesterase (AChE) small molecule antagonists: colormetric cell-based qHTS assay (AID 1347395; calls by dose curve; further: nearly all actives have a fitted effect of over 30% in size)
Summary of the method: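 After overnight attachment at 37 C, SH-SY5Y cells get 30 min compound exposure; detection cocktail (acetylthiocholine, DTNB) then incubates 90 min at 37 C, and absorbance reflects AChE-generated thiocholine.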

[8] = target: Acetylcholinesterase (Homo sapiens) (UniProt P22303); test: Acetylcholinesterase (AChE) small molecule antagonists: enzyme-based qHTS assay (AID 1347397; calls by dose curve; further: nearly all actives have a fitted effect of over 55% in size); conditions: Potency: AChE enzyme activity inhibition
Summary of the method: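 Colorimetric DTNB readout of acetylthiocholine hydrolysis, 10 min at room temperature, after 30 min room-temperature exposure of 50 mU/mL recombinant human enzyme to compound; DMSO vehicle control.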

[9] = target: Acetylcholinesterase (Homo sapiens) (UniProt P22303); test: Acetylcholinesterase (AChE) small molecule antagonists: fluorescence cell-based qHTS assay (AID 1347398; calls by dose curve; further: nearly all actives have a fitted effect of over 50% in size); conditions: Potency: AChE activity
Summary of the method: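 Cellular AChE activity read as thiocholine from acetylthiocholine hydrolysis, detected by Thiolite Green fluorescence at 490/520 nm after 40 min at room temperature. Compounds were pre-incubated 30 min at 37 C on adherent SH-SY5Y cells.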

[10] = target: Acetylcholinesterase (Homo sapiens) (UniProt P22303); test: Acetylcholinesterase (AChE) small molecule antagonists: enzyme-based qHTS assay with human liver microsomes (AID 1347399; calls by dose curve; further: nearly all actives have a fitted effect of over 60% in size); conditions: Potency: qHTS inhibition
Summary of the method: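 Recombinant human AChE (50 mU/mL in the enzyme mix) and human liver microsomes (0.25 mg/mL final) were preincubated with compound and NADPH (0.25 mg/mL final) for 30 min at 37 C. Acetylthiocholine/DTNB was then added; thiocholine was read colorimetrically after 10 min at room temperature.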

[11] = target: Cytochrome P450 2D6 (Homo sapiens) (UniProt P10635); test: Cytochrome P450 Family 2 Subfamily D Member 6 (CYP2D6) small molecule antagonists: luciferase reporter qHTS assay (AID 1671196); further: nearly all actives have a fitted effect of over 50% in size; further: potency means the concentration at half of the fitted maximal effect
Summary of the method: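 Luminogenic proluciferin substrate, CYP2D6 enzyme; 10 min RT preincubation with compound, NADPH regeneration system added, 1 h RT. Stop/detection reagent, 20 min RT, luminescence read (RLU). Signal proportional to CYP activity.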

[12] = target: Cytochrome P450 2C19 (Homo sapiens) (UniProt P33261); test: Cytochrome P450 Family 2 Subfamily C Member 19 (CYP2C19) small molecule antagonists: luciferase reporter qHTS assay (AID 1671197); further: nearly all actives have a fitted effect of over 65% in size; further: potency means the concentration at half of the fitted maximal effect
Summary of the method: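 Light output is proportional to CYP2C19 activity: proluciferin substrate is converted to luciferin, then detected by a luciferin detection reagent that also stops the 1 h, 37C NADPH-driven reaction. Ketoconazole serves as positive control.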

[13] = target: Cytochrome P450 2C9 (Homo sapiens) (UniProt P11712); test: Cytochrome P450 Family 2 Subfamily C Member 9 (CYP2C9) small molecule antagonists: luciferase reporter qHTS assay (AID 1671198); further: nearly all actives have a fitted effect of over 50% in size; further: potency means the concentration at half of the fitted maximal effect
Summary of the method: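 Enzyme-substrate mix preincubated with compound 10 min at room temperature; reaction started with NADPH regeneration solution, 1 h 37C. Luminescent luciferin product read after 20 min detection reagent.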

[14] = target: Cytochrome P450 1A2 (Homo sapiens) (UniProt P05177); test: Cytochrome P450 Family 1 Subfamily A Member 2 (CYP1A2) small molecule antagonists: luciferase reporter qHTS assay (AID 1671199); further: nearly all actives have a fitted effect of over 50% in size; further: potency means the concentration at half of the fitted maximal effect
Summary of the method: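 Luminescence readout (relative luminescence units) after luciferin detection reagent, 20 min RT. Preceded by 1 h room-temperature CYP1A2 reaction with NADPH regeneration solution following 10 min compound preincubation with enzyme and proluciferin substrate. Furafylline positive control.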

[15] = target: Cytochrome P450 3A4 (Homo sapiens) (UniProt P08684); test: Cytochrome P450 Family 3 Subfamily A Member 4 (CYP3A4) small molecule antagonists: luciferase reporter qHTS assay (AID 1671201); further: nearly all actives have a fitted effect of over 50% in size; further: potency means the concentration at half of the fitted maximal effect
Summary of the method: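 CYP3A4 activity was followed with a P450-Glo proluciferin substrate. Test compounds in DMSO were preincubated 10 min; NADPH regeneration then ran 1 h, and light output was read 20 min after detection reagent.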

[16] = target: Voltage-gated inwardly rectifying potassium channel KCNH2 (Homo sapiens) (UniProt Q12809); test: Human Ether-a-go-go-Related Gene (hERG) channel small molecule antagonists: fluorescence cell-based qHTS assay (AID 1671200); further: nearly all actives have a fitted effect of over 50% in size; further: potency means the concentration at half of the fitted maximal effect
Summary of the method: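 In this thallium-flux screen, overnight-cultured U2OS cells bearing the channel are dye-loaded in darkness for an hour, rested 10 min at room temperature, and then monitored kinetically at 480/540 nm for two minutes post-stimulus.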

[17] = target: Nuclear receptor subfamily 1 group I member 2 (Rattus norvegicus) (UniProt Q9R1A7); test: Rat pregnane X receptor (rPXR) activation by small molecules, qHTS assay (AID 1346983); conditions: rPXR luciferase reporter cells, One-Glo luminescence, 24 h; max activation: hits give high values; further: nearly all actives have a fitted effect of over 20% in size
Summary of the method: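 Luminescent readout (One-Glo luciferase, 30 min room temperature) followed 24 hr compound treatment at 37 C of rPXR cells plated 2,000 per well and preincubated 5hr; qHTS format with compounds delivered in DMSO.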

[18] = target: Nuclear receptor subfamily 1 group I member 2 (Homo sapiens) (UniProt O75469); test: CYP3A4 induction through human pregnane X receptor (PXR) by small molecules, qHTS assay (AID 1346984); further: nearly all actives have a fitted effect of over 40% in size
Summary of the method: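 HepG2-derived DPX-2 line carrying PXR plus a CYP3A4-promoter luciferase reporter; cells plated 5 hr, compound-exposed 24 hr at 37C. CYP3A4 activity probed with 3uM (final) Luciferin-IPA for 3hr, then luciferase read after One-Glo.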

Cytochrome P450 3A4 (Homo sapiens), sequence (P08684 whole entry, looked up): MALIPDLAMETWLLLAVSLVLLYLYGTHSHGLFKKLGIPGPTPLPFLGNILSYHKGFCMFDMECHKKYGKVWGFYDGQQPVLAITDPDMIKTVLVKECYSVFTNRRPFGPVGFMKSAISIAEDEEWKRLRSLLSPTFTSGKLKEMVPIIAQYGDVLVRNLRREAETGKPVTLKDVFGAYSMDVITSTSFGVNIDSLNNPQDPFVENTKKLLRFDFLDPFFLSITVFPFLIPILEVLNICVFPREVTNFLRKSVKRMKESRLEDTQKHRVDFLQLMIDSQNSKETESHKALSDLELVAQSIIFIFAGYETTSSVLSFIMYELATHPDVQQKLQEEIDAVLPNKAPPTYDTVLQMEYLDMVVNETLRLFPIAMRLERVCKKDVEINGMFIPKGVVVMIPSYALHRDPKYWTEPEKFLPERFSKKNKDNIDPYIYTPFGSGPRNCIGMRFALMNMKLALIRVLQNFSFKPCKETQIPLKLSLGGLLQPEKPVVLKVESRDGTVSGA
Acetylcholinesterase (Homo sapiens), sequence (P22303 whole entry, looked up): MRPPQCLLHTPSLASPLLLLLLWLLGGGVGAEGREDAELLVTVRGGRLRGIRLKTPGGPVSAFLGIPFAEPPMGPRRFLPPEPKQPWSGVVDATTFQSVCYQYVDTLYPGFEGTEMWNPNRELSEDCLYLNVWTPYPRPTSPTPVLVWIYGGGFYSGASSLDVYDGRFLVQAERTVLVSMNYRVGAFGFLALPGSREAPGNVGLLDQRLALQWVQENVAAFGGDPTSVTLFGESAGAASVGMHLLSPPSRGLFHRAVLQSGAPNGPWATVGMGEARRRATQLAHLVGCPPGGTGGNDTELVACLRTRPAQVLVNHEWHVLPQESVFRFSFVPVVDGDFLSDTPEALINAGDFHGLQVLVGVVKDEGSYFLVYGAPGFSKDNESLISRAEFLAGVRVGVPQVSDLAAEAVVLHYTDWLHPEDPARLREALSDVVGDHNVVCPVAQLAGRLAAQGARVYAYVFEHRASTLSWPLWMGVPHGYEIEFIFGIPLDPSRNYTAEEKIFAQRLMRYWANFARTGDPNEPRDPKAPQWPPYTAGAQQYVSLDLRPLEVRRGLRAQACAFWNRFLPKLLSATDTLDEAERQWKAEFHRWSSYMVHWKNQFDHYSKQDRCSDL
Voltage-gated inwardly rectifying potassium channel KCNH2 (Homo sapiens), sequence (Q12809 whole entry, looked up): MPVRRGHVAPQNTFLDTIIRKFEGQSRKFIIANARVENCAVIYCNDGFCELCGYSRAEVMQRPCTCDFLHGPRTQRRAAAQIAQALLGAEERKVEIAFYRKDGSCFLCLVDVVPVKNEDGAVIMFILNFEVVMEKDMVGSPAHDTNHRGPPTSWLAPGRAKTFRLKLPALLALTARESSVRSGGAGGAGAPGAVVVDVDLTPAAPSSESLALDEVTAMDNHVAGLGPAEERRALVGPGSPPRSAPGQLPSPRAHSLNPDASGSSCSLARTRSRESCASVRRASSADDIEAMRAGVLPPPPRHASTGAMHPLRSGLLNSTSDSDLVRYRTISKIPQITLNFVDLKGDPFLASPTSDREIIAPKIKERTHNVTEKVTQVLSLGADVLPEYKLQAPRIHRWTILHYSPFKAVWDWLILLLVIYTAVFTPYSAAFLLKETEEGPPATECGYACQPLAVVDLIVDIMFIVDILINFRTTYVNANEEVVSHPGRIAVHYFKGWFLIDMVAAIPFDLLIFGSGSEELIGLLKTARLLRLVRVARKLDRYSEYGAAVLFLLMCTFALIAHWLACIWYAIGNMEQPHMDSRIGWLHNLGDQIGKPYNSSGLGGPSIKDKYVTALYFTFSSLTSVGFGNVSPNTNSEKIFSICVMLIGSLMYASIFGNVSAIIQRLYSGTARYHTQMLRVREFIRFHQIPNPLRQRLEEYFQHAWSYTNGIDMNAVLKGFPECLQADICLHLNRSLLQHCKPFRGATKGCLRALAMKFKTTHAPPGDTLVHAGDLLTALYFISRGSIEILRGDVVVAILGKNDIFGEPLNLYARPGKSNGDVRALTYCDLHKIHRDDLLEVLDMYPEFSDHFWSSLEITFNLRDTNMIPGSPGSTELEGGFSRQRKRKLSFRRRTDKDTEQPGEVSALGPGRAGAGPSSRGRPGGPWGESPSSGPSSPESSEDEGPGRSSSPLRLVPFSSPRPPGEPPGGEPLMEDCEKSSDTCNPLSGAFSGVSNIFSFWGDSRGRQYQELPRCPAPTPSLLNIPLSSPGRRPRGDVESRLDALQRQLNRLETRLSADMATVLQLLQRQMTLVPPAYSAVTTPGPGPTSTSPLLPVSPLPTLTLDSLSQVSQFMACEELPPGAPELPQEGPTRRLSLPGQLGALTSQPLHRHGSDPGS
Nuclear receptor subfamily 1 group I member 2 (Homo sapiens), sequence (O75469 whole entry, looked up): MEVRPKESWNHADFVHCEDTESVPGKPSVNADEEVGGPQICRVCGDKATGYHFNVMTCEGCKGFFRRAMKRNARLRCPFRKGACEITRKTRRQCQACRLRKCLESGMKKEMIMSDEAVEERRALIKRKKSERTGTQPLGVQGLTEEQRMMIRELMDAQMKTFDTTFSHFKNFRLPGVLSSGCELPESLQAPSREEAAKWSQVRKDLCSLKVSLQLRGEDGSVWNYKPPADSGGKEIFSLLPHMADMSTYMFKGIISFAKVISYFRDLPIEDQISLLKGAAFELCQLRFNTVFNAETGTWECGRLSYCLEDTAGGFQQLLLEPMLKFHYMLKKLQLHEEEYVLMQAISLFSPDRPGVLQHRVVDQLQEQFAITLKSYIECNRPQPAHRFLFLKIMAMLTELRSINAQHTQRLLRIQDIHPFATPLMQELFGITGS
Cytochrome P450 2C9 (Homo sapiens), sequence (P11712 whole entry, looked up): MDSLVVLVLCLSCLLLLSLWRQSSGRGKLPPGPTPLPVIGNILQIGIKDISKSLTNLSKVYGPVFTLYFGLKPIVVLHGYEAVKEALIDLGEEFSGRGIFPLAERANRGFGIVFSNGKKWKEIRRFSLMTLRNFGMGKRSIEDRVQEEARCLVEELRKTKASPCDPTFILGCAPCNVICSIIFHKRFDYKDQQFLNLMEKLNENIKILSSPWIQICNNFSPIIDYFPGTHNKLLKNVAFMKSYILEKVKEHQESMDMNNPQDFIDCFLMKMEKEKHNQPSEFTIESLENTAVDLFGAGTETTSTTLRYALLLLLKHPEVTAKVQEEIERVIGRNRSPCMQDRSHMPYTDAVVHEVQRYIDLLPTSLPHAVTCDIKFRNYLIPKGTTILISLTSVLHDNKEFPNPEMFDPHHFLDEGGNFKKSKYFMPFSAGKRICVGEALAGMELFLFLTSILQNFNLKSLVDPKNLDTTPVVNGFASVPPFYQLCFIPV
Cytochrome P450 1A2 (Homo sapiens), sequence (P05177 whole entry, looked up): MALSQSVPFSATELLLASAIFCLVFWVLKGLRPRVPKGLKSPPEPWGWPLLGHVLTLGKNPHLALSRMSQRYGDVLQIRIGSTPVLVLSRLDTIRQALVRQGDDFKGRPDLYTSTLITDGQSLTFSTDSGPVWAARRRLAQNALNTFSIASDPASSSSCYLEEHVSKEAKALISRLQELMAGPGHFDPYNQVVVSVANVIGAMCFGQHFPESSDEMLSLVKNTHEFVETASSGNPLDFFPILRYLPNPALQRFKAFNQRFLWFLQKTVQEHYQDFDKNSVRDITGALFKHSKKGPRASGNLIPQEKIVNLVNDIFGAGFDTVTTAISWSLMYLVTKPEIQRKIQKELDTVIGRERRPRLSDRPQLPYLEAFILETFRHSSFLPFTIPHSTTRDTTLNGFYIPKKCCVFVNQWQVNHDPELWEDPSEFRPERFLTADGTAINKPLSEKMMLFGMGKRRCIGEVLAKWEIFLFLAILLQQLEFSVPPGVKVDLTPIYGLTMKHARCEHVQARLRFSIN
Cytochrome P450 2D6 (Homo sapiens), sequence (P10635 whole entry, looked up): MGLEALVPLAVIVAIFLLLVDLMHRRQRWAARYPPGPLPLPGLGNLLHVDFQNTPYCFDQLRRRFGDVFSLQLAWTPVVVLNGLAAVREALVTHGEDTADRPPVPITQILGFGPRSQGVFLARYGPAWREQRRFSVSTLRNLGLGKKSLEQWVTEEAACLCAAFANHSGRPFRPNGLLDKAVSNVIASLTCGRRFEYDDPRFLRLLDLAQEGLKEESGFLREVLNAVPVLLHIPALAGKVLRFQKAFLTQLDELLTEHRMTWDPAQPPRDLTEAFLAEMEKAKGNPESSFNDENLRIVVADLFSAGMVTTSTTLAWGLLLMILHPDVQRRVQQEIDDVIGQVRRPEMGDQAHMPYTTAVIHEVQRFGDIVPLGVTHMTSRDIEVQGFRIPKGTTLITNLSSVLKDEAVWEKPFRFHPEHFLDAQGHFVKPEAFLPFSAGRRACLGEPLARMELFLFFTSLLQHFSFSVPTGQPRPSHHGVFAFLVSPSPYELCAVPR
Cytochrome P450 2C19 (Homo sapiens), sequence (P33261 whole entry, looked up): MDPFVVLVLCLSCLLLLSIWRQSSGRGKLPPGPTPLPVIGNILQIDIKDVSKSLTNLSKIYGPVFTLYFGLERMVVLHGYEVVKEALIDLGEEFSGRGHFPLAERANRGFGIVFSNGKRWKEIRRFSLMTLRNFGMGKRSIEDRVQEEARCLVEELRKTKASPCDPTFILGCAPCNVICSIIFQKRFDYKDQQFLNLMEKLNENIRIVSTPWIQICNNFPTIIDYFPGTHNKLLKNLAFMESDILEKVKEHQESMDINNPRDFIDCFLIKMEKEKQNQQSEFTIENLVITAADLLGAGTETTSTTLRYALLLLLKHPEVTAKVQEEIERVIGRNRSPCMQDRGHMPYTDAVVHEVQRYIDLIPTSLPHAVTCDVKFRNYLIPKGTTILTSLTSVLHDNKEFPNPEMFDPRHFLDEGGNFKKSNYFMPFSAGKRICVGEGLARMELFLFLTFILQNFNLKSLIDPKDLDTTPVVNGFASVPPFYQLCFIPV

## CC(=O)[O][Pb]([c]1ccccc1)([c]1ccccc1)[c]1ccccc1
[1]
  Potency: 4.33 µM (active)
[2]
  Potency: 2.43 µM (active)
[3]
  Potency: 0.386 µM (active)
[4]
  Potency: 0.486 µM (active)
[5]
  Potency: 10.9 µM (active)
[6]
  Potency: inactive
[7]
  Potency: inactive
[8]
  Potency: inactive
[9]
  Potency: inactive
[10]
  Potency: inactive
[11]
  Potency: 22.4 µM (active)
[12]
  Potency: 8.94 µM (active)
[13]
  Potency: 3.17 µM (active)
[14]
  Potency: 39.9 µM (active)
[15]
  Potency: 10 µM (active)

## OCC(Br)CBr (stereo unspecified)
[1]
  Potency: inactive
[2]
  Potency: inactive
[3]
  Potency: inactive
[4]
  Potency: inactive
[5]
  Potency: inactive
[6]
  Potency: inactive
[7]
  Potency: inactive
[8]
  Potency: inactive
[9]
  Potency: inactive
[10]
  Potency: inactive
[12]
  Potency: inactive
[13]
  Potency: inactive
[16]
  Potency: inactive
[15]
  Potency: inactive

## C=C(C)C(=O)[O][Sn]([CH2]CCC)([CH2]CCC)[CH2]CCC
[1]
  Potency: 0.306 µM (active)
[2]
  Potency: 2.17 µM (active)
[3]
  Potency: 0.306 µM (active)
[4]
  Potency: 0.433 µM (active)
[5]
  Potency: 2.43 µM (active)
[6]
  Potency: 0.193 µM (active)
[7]
  Potency: inactive
[8]
  Potency: inactive
[9]
  Potency: inactive
[10]
  Potency: inactive
[11]
  Potency: 2.24 µM (active)
[12]
  Potency: 0.71 µM (active)
[13]
  Potency: 11.2 µM (active)
[16]
  Potency: 4.9 µM (active)
[15]
  Potency: 22.4 µM (active)

## CCCCc1ccccc1
[1]
  Potency: inactive
[2]
  Potency: inactive
[3]
  Potency: inactive
[4]
  Potency: inactive
[5]
  Potency: inactive
[6]
  Potency: inactive
[7]
  Potency: inactive
[8]
  Potency: inactive
[9]
  Potency: inactive
[10]
  Potency: inactive
[11]
  Potency: inactive
[12]
  Potency: inactive
[13]
  Potency: inactive
[16]
  Potency: inactive
[15]
  Potency: inactive

## ClSC(Cl)(Cl)Cl
[1]
  Potency: inactive
[2]
  Potency: inactive
[3]
  Potency: inactive
[4]
  Potency: inactive
[5]
  Potency: inactive
[6]
  Potency: inactive
[7]
  Potency: inactive
[8]
  Potency: inactive
[9]
  Potency: inactive
[10]
  Potency: inactive
[11]
  Potency: 10.1 µM (active)
[12]
  Potency: inactive
[13]
  Potency: 31.8 µM (active)
[16]
  Potency: inactive
[15]
  Potency: inactive

## Cc1ccn2nc(S(=O)(=O)Nc3c(F)cccc3F)nc2n1
[1]
  Potency: inactive
[2]
  Potency: inactive
[3]
  Potency: inactive
[4]
  Potency: inactive
[5]
  Potency: inactive
[6]
  Potency: inactive
[7]
  Potency: inactive
[8]
  Potency: inactive
[9]
  Potency: inactive
[10]
  Potency: inactive
[11]
  Potency: inactive
[13]
  Potency: 39.9 µM (active)
[14]
  Potency: inactive
[16]
  Potency: inactive
[15]
  Potency: inactive

## [O]=[Cr][O][Cr]=[O]
[1]
  Potency: inactive
[2]
  Potency: inactive
[3]
  Potency: inactive
[4]
  Potency: inactive
[5]
  Potency: inactive
[6]
  Potency: inactive
[7]
  Potency: inactive
[8]
  Potency: inactive
[9]
  Potency: inactive
[10]
  Potency: inactive
[11]
  Potency: 2.58 µM (active)
[13]
  Potency: inactive
[16]
  Potency: inactive
[15]
  Potency: inactive

## CC(C)NCC(O)c1ccccc1Cl (stereo unspecified)
[1]
  Potency: inactive
[2]
  Potency: inactive
[3]
  Potency: inactive
[4]
  Potency: inactive
[5]
  Potency: inactive
[6]
  Potency: inactive
[17]
  max activation: 1.03%
[18]
  Potency: inactive
[7]
  Potency: inactive
[8]
  Potency: inactive
[9]
  Potency: inactive
[10]
  Potency: inactive
[11]
  Potency: 7.76 µM (active)
[12]
  Potency: inactive
[13]
  Potency: inactive
[14]
  Potency: inactive
[16]
  Potency: inactive
[15]
  Potency: inactive
